We go through 8 compounds from PubChem BioAssay (Tox21).

Unmarked numbers belong to inactive results. Results filed as inconclusive are left out. Activity calls are given as the source filed them. Unless noted, calls follow the shape of the dose curve; as a rule, active = well fitted curve in the direction sought with a large enough effect in the repeat runs; inconclusive = weak or mixed curves; inactive = no such curve, though single readings can be large; an effect the other way counts as inactive or inconclusive.

Assay [1] can be described thus: qHTS assay to identify small molecule antagonists of the constitutive androstane receptor (CAR) signaling pathway - cell viability counter screen (AID 1224837). Also: nearly all actives have a fitted effect of over 45% in size. In a few lines:
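HepG2 cells stably carrying hCAR and CYP2B6-2.2kb reporter, stimulated with 50 nM CITCO and compounds at 15 concentrations for 23 h at 37 C. Viability measured by CellTiter-Fluor fluorescence.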

The target of assay [2] is Nuclear receptor subfamily 1 group I member 3 (Homo sapiens) (UniProt Q14994). Description: qHTS assay to identify small molecule antagonists of the constitutive androstane receptor (CAR) signaling pathway (AID 1224838). Also: nearly all actives have a fitted effect of over 40% in size. The essentials:
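HepG2 cells stably carrying hCAR and a CYP2B6-2.2kb luciferase reporter, seeded 4 hrs before compound (15 concentrations). Stimulated with 50 nM CITCO for 24 hr at 37 C. ONE-Glo luminescence read after 30 min at room temperature.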

For assay [3] the target is unchanged. Description: qHTS assay to identify small molecule agonists of the constitutive androstane receptor (CAR) signaling pathway (AID 1224839). Also: nearly all actives have a fitted effect of over 15% in size. Also: potency is read from the fitted curve at half-maximal effect. The essentials: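 HepG2 cells stably co-transfected with hCAR and a CYP2B6-2.2kb luciferase reporter; compounds at 15 concentrations with 0.75 uM PK11195 present. After 24 hr at 37 C, luciferase read by ONE-Glo luminescence.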
On the technique in general: In qHTS, concentration-response curves come from the screen itself.

Assay [4] can be described thus: qHTS assay to identify small molecule antagonists of the estrogen related receptor signaling pathway with the pleiotropic PPARgamma coactivator (PGC) from Tox21 10K library - cell viability counter screen (AID 1224840; active = well fitted cell-killing curve with a large enough effect in the repeat runs, not every such curve was filed as active; also: nearly all actives have a fitted effect of over 40% in size; also: potency is read from the fitted curve at half-maximal effect). The essentials: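 PGC/ERR cells (2,000/well) plated 6 h, then compound-treated for 17.5 h at 37 C. Viability measured by CellTiter-Fluor fluorescence after 30 min at 37 C, multiplexed with the pathway assay.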

A short description of assay [5]: qHTS assay to identify small molecule antagonists of the estrogen related receptor signaling pathway with the pleiotropic PPARgamma coactivator (PGC) from Tox21 10K library (AID 1224841; call rule not given here; also: actives are mostly falling curves and most rising ones were filed inactive; nearly all actives have a fitted effect of over 50% in size; also: potency is read from the fitted curve at half-maximal effect). In a few lines: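 PGC/ERR cell line, 2,000 cells/well, pre-incubated 6 hours at 37 C, then exposed to compounds for 18 hours at 37 C; luciferase read with One-Glo luminescence after 30 min at room temperature.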

The nature of assay [6]: qHTS assay to identify small molecule agonists of the estrogen related receptor signaling pathway with the pleiotropic PPARgamma coactivator (PGC) from Tox21 10K library (AID 1224842). Also: nearly all actives have a fitted effect of over 15% in size. In a few lines: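 PGC/ERR reporter cell line, 2,000 cells per well, incubated 6 h at 37 C before 23 nL compound in DMSO was added. After 18 h at 37 C, One-Glo luminescence read following 30 min at room temperature.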

The target in assay [7] is Thyrotropin receptor (Homo sapiens) (UniProt P16473). Description: qHTS assay to identify small molecule agonists of the thyroid stimulating hormone receptor (TSHR) signaling pathway (AID 1224843; calls by dose curve; also: nearly all actives have a fitted effect of over 45% in size; also: potency is read from the fitted curve at half-maximal effect). In a few lines:
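Steps: seed 800 TSHR-HEK293 cells per well; add test compound and hold 30 min at ambient temperature; dispense cAMP-d2 then anti-cAMP cryptate; incubate 1 h at ambient; measure fluorescence intensity.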

Assay [8] is described as follows: qHTS assay to identify small molecule agonists of the hypoxia (HIF-1) signaling pathway (AID 1224846; active = well fitted activation curve with a large enough effect in the signal ratio in the repeat runs, not every such curve was filed as active; the % refers to the signal ratio). In a few lines:
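HRE-bla ME-180 beta-lactamase reporter cells in medium with 0.5% dialyzed FBS, pre-incubated 5 h then exposed to compounds 17 h at 37C, 5% CO2; reporter induction read with CCF4-AM FRET substrate.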

A short description of assay [9]: qHTS assay to identify small molecule agonists of H2AX - cell viability counter screen (AID 1224847; calls by dose curve; also: top concentration of the series differs between compounds; nearly all actives have a fitted effect of over 30% in size). The essentials:
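CHO-K1 cells plated overnight at 37C, then exposed 3 h at 37C to compounds at 15 concentrations (0.76% DMSO final). Viability by CellTiter-Glo luminescence after 30 min at room temperature.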

A short description of assay [10]: qHTS assay to identify small molecule antagonists of the estrogen related receptor (ERR) signaling pathway from Tox21 library (AID 1224848). Also: nearly all actives have a fitted effect of over 50% in size. Also: potency is read from the fitted curve at half-maximal effect. In a few lines:
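Luminescent reporter read-out (ONE-Glo) from NTP's ERR cell line after 18 h treatment at 37 C with DMSO-dissolved Tox21 compounds; cells pre-plated 6 h beforehand at 2,000 per well.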

A short description of assay [11]: qHTS assay to identify small molecule agonists of the estrogen related receptor (ERR) signaling pathway from Tox21 library (AID 1224849; calls by dose curve; also: nearly all actives have a fitted effect of over 15% in size). Particulars: ERR reporter cell line, ONE-Glo luciferase, 18 h; at 92.4 µM (top of the series) unless noted. In a few lines: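 ERR reporter cells (NTP line) pre-incubated 6 hours at 37 C, then exposed to compounds for 18 hours at 37 C. ONE-Glo luciferase luminescence was read after 30 minutes at room temperature.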

Assay [12] in a line: qHTS RealTime-Glo MT Cell Viability Assay in HepG2 cells - 24 hour (AID 1224867). Also: nearly all actives have a fitted effect of over 50% in size. Also: potency is read from the fitted curve at half-maximal effect. The essentials:
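Tox21 10K library screened in qHTS format on HepG2 cells carrying RealTime-Glo reagents. Compounds were added after a 5 h preincubation, and the luminescent signal from continuous culture was measured repeatedly during 40 h treatment.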

Assay [13] is described as follows: A CellTox Green Cytotoxicity Assay to monitor cytotoxicity in HEK293 cells - 0 hour (AID 1224869). Also: nearly all actives have a fitted effect of over 50% in size. In a few lines:
(§1)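 HEK293 cells, 600/well, were preincubated 5 hours and then exposed to compounds at 37 C for up to 40 hours. A cell-impermeant cyanine dye staining dead-cell DNA was read by fluorescence at 0, 8, 16, 24, 32 and 40 h time points.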

Assay [14] is described as follows: qHTS RealTime-Glo MT Cell Viability Assay in HepG2 cells - 8 hour (AID 1224873). Also: nearly all actives have a fitted effect of over 55% in size. The essentials:
(§2)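 HepG2 cells (600/well) mixed with RealTime-Glo MT reagent, settled 5 h at 37 C/5% CO2 before compound addition. Nonlytic NanoLuc luminescence from viable-cell prosubstrate reduction read repeatedly during 40 h treatment at 37 C.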

Assay [15] is described as follows: qHTS assay to identify small molecule agonists of H2AX (AID 1224845; active = well fitted activation curve with a large enough effect in the signal ratio in the repeat runs, not every such curve was filed as active; the % refers to the signal ratio). The essentials: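 Wild-type CHO-K1 cells, plated overnight, exposed 3hr at 37C to 15 concentrations (0.76% DMSO final). Lysed, then HTRF anti-pH2AX (S139) cryptate and anti-H2AX-d2 antibodies, 24 hr room temperature; 665/620 nm emission read.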
Assay [16] in a line: qHTS RealTime-Glo MT Cell Viability Assay in HEK293 cells - 32 hour (AID 1224868). Also: nearly all actives have a fitted effect of over 50% in size. Also: potency is read from the fitted curve at half-maximal effect. In a few lines:
(§3)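 Luminescence generated by NanoLuc from substrate produced by living HEK293 cells served as the viability signal. Each value reflects the reading at its stated time point during continuous 40 h compound exposure at 37 C.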

The nature of assay [17]: qHTS RealTime-Glo MT Cell Viability Assay in HepG2 cells - 40 hour (AID 1224870). Also: nearly all actives have a fitted effect of over 50% in size. The essentials:
as §2

The nature of assay [18]: A CellTox Green Cytotoxicity Assay to monitor cytotoxicity in HEK293 cells - 40 hour (AID 1224871). Also: nearly all actives have a fitted effect of over 45% in size. Also: potency is read from the fitted curve at half-maximal effect. The essentials:
as §1

The nature of assay [19]: qHTS RealTime-Glo MT Cell Viability Assay in HEK293 cells - 16 hour (AID 1224872). Also: nearly all actives have a fitted effect of over 50% in size. Also: potency is read from the fitted curve at half-maximal effect. The essentials:
as §3

Assay [20] is described as follows: qHTS assay to identify small molecule agonists of the hypoxia (HIF-1) signaling pathway - cell viability counter screen (AID 1224844; calls by dose curve; also: nearly all actives have a fitted effect of over 50% in size; also: potency is read from the fitted curve at half-maximal effect). The essentials: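 HRE-bla ME-180 cells, 2,000/well in 0.5% dialyzed FBS medium, treated 17 h at 37C with compounds. Viability read in the same wells as the bla reporter, by CellTiter-Glo luminescence after 30 min at room temperature.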
% is scaled to controls: 0 for no effect and ±100 for the full control effect.

Chain of Nuclear receptor subfamily 1 group I member 3 (Homo sapiens) (Q14994 whole entry, looked up): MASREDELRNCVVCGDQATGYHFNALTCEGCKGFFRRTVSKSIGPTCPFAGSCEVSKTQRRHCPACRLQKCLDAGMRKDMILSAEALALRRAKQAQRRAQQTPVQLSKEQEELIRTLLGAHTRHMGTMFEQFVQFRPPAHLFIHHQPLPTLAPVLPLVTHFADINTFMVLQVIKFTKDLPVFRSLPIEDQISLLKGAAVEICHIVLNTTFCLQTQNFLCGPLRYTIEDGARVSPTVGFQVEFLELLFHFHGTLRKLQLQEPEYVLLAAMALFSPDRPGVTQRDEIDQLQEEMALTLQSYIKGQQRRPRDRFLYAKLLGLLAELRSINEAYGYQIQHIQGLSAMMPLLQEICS
Chain of Thyrotropin receptor (Homo sapiens) (P16473 whole entry, looked up): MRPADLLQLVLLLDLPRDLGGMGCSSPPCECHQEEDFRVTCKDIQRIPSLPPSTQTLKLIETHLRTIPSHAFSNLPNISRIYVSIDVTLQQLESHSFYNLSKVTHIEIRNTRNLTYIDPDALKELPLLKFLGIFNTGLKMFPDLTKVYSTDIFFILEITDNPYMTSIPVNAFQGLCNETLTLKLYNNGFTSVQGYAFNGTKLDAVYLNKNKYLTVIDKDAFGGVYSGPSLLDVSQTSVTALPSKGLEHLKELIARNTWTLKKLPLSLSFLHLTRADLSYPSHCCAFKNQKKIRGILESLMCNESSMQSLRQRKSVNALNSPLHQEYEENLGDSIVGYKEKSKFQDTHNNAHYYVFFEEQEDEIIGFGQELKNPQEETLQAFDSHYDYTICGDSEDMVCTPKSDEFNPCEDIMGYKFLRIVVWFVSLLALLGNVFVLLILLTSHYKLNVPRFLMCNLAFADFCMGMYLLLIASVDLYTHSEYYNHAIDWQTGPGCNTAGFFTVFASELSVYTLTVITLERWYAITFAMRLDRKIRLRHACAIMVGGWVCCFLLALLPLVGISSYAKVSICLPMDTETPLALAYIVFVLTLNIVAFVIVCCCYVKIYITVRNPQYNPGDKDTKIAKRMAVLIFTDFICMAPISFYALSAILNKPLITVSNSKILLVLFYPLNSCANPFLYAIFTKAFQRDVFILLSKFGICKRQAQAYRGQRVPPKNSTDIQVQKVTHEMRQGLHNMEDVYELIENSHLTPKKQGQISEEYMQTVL

Turning to `CC(C)(C)C1=CC(=O)C(C(C)(C)C)=CC1=O`, the Potency result in assay [1], in assay [2], in assay [4], in assay [5], in [6] and in assay [8] was “inactive” each time. Besides, the Potency result in [9], in [10], in [12], in assay [13] and in assay [14] was “inactive” throughout. Further, the results for the Potency in assay [3] and in assay [7] were 21.1 µM (active) and 9.44 µM (active), respectively. Moreover, in assay [11], the activity change, positive = activation was -2.14% [at 42.5 µM].
With `CCCCCCCCCCCCCCCCC(C(=O)O)C(O)(CC(=O)O)C(=O)O` (stereo not drawn), the Potency entry in assay [1], in assay [2], in assay [3], in [4], in assay [5] and in [7] was “inactive” throughout. The Potency entry in assay [15], in [10], in assay [12], in assay [16], in assay [13] and in assay [17] was “inactive” each time. Moreover, the Potency result in assay [18], in assay [19] and in assay [14] was “inactive” each time. In addition, in assay [11], the activity change, positive = activation is -3.01% [at 42.5 µM].
Consider `[Cl][Sc]([Cl])[Cl]`, for which the Potency entry in assay [1], in [2], in assay [3], in [4], in assay [7] and in [20] was “inactive” throughout. Moreover, the Potency result in assay [15], in assay [8], in assay [9], in assay [10], in [12] and in [16] was “inactive” throughout. For the same compound, the Potency result in assay [13], in assay [17], in [19] and in assay [14] was “inactive” throughout. The activity change, positive = activation in [11] is 0.963%.
Turning to `c1ccc2occc2c1`, the Potency entry in assay [1], in assay [2], in assay [3], in assay [4], in assay [5] and in assay [20] was “inactive” in each case. For the same compound, the Potency result in assay [15], in assay [8], in assay [10], in [12], in assay [16] and in [13] was “inactive” in each case. Besides, the Potency result in assay [17] and in assay [19] was “inactive” in each case. For the same compound, the Potency in [7] is 13.7 µM (active). The activity change, positive = activation in assay [11] was 3.98%.
As for `O=[N+]([O-])c1ccc(O)c2ncccc12`, the Potency result in assay [1], in assay [2], in [6], in assay [7], in assay [20] and in assay [9] was “inactive” each time. Also, the Potency entry in assay [12], in assay [13], in assay [17] and in assay [19] was “inactive” throughout. Further, the Potency in [3] is 11.9 µM (active); in assay [4] it was 10.6 µM (active); in assay [5], 5.31 µM (active); in assay [10], 5.31 µM (active); in assay [18], 9.52 µM (active). The activity change, positive = activation in assay [11] was -55.9% [at 42.5 µM].
With `CN1CCN(CCCN2c3ccccc3Sc3ccc(C(F)(F)F)cc32)CC1`, the Potency result in [1], in [2], in assay [3], in [6], in assay [7] and in assay [15] was “inactive” each time. Besides, the Potency entry in assay [13] was “inactive”. Also, the Potency was 29.8 µM (active) in [4]; 29.8 µM (active) in [5]; 16.9 µM (active) in assay [20]; 33.5 µM (active) in assay [10]; 23.9 µM (active) in [12]; 23.9 µM (active) in assay [16]. Besides, the Potency in assay [19] is 21.3 µM (active). In addition, the activity change, positive = activation in [11] is -69.1% [at 42.5 µM].
As to `O=c1[nH]cccc1O`, the Potency entry in [1], in assay [2], in assay [3], in [5], in assay [20] and in assay [15] was “inactive” each time. Besides, the Potency entry in [8], in [9], in [12], in [16], in [13] and in assay [17] was “inactive” each time. For the same compound, the Potency result in [19] is “inactive”. Moreover, the Potency in assay [10] was 19.3 µM (active). The activity change, positive = activation in assay [11] is -37%.
For the compound `ClC(c1ccccc1)(c1ccccc1)c1ccccc1`, the Potency entry in assay [1], in assay [2], in assay [4], in assay [20], in assay [15] and in assay [8] was “inactive” throughout. Moreover, the Potency result in [9], in [12], in assay [16], in [13], in assay [17] and in [18] was “inactive” each time. Besides, the Potency result in assay [19] is “inactive”. The Potency in assay [3] is 21.7 µM (active).
